Data reported in PubChem BioAssay AID540364 (The Scripps Research Institute Molecular Screening Center, 2011).
Hit rate of the full screen: of about 360,000 compounds, about 2,000 (0.56%) were called active. This excerpt belongs to a sample that is enriched for actives. A number with no mark means an inactive call.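 How the source made its calls: active means activation above the average of all compounds screened plus 3 SD, cutoff fixed separately per campaign (cut at about 7.5% in these data); inactive means the rest.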

Experiment: FXN promoter activators, primary screen, cell-based, luciferase luminescence, HEK293 lucGAA850 (AID 540364);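 further: 0% = DMSO wells and 100% = 10 µM SAHA wells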
Settings: HEK293 lucGAA850 FXN promoter luciferase reporter, 24 h; at 6 µM; stronger effect = higher value

SMILES | activation
CC(C)(C)c1ccc(OC(=O)N2CCCCC2)cc1 | 8.59% (active)
COc1ccc(Br)cc1CNCCc1cccc(Cl)c1 | -0.31%
O=C1C2(Cl)C3(Cl)C4(Cl)C(Cl)(Cl)C5(Cl)C3(Cl)C1(Cl)C5(Cl)C24Cl (stereo not given) | 9.58% (active)
COc1ccc(-n2c(-c3ccccc3)nc3ccccc3c2=O)cc1 | 0.96%
CC(=C1C(=O)c2ccccc2C1=O)N1CCN(CCN=Cc2c(O)n(C)c(=O)n(C)c2=O)CC1 | 1.17%
NCC(O)c1ccc(O)cc1 (stereo not given) | 2.36%
CN1CCN(C(=O)COc2ccc(C(C)(C)C)cc2Br)CC1 | -0.38%
CCN(CC)P(=O)(Oc1cccc(C)c1)N(CC)CC | -1.37%
O=C(c1cc2nc(-c3ccccc3)cc(-c3ccccc3)n2n1)N1CCC2(CC1)OCCO2 | -0.55%
O=C(Nc1cccc(OC(=O)N2CCCCC2)c1)N1CCOCC1 | -1.14%
